HIV RNase H inh: HIV-1 RT RNase H inhibitors, primary screen, biochemical, fluorescence | Gag-Pol polyprotein (Human immunodeficiency virus type 1 group M subtype B (isolate … | RT-RNase H RNA/DNA duplex cleavage | AID 565, 2006 | hit rate 1.9% among 65,000 | inhibition, % at 10 µM; in the data active means inhibition above about 50%
An asterisk follows results filed as active. The sample as a whole holds a higher share of hits than the screen did.

SMILES	HIV RNase H inh
COc1c(S(=O)(=O)N2CCCCC2)ccc2c(S(=O)(=O)N3CCCCC3)cccc12	-8
Cc1ccc(C)n1-c1ccc(C(=O)N2CCOCC2)cc1	-18
COc1ccc(N(C)C(=O)CCS(=O)(=O)c2cccc3nonc23)c(OC)c1	-21
Cn1nnc2cc(C(=O)NCc3ccco3)ccc21	-2
Cc1ccc(C)c(S(=O)(=O)Nc2ccc3scnc3c2)c1	-82
CC(C)C(=O)Nc1cccc(NC(=O)CCN2C(=O)c3ccccc3S2(=O)=O)c1	-13
CCOc1ccc(C2C(C#N)=C(N)N3C(=C2C#N)Sc2ccccc23)cc1 (stereo unspecified)	72*
N#Cc1nc(-c2cccs2)oc1NCc1ccc2c(c1)OCO2	-21
CCOC(=O)c1ccc(-n2c(N)c(C(=O)NCc3ccco3)sc2=S)cc1	72*
COc1ccc(-n2nnnc2S(=O)(=O)Cc2ccc(C(=O)O)cc2)cc1	63*
CC(C)(C)NC(=O)CN(C(=O)CS(=O)CC(=O)Nc1ccc(F)cc1)c1ccc(Cl)cc1 (stereo unspecified)	5
COc1ccc(C2C(C(C)=O)=C(C)N=c3s/c(=C\c4ccc5c(c4)OCO5)c(=O)n32)c(OC)c1 (stereo unspecified)	58*
COc1cc(C(=S)N2CCCC2)cc(Cl)c1O	71*
COc1ccc2cc(C#N)c(N3CCN(Cc4nnnn4CCC(C)C)CC3)nc2c1	-4
Cc1cccc(CCNC(=O)c2nnc(Cc3ccc(Cl)cc3)o2)c1	-1
COc1cccc(C2/C(=C(\O)c3c(C)nc4c(C)cccn34)C(=O)C(=O)N2CCCN(C)C)c1 (stereo unspecified)	-6
Cc1nc2ccc(Cl)cn2c1P(=S)(N1CCOCC1)N1CCOCC1	-16
CCOC(=O)c1cnc(SC2CCc3ccccc3C2=O)nc1N (stereo unspecified)	-4
COc1ccc(-c2csc(N(CC3CCCO3)C(=O)c3ccco3)n2)cc1 (stereo unspecified)	-15
O=C(c1noc2c1CCc1ccccc1-2)N1CCc2ccccc2C1	6
Cc1cccc2c(=O)oc(-c3ccc4c(c3)C(=O)N(CC3CCCO3)C4=O)nc12 (stereo unspecified)	-1
Cc1cc(NC(=O)CSc2nc3c(c(=O)n2CCc2ccccc2)SC(C)C3)no1 (stereo unspecified)	6
Cc1ccc(Cn2c(N3CCCCCC3)nc3c2c(=O)[nH]c(=O)n3C)cc1	-19
CC(=O)NC1C(=O)Nc2c1cccc2C(F)(F)F (stereo unspecified)	-5
COc1ccc(-n2c(-c3ccco3)n[nH]c2=S)cc1	57*
SMILES	HIV RNase H inh
COc1ccc(NC(=O)c2ccco2)cc1NC(=O)c1cccnc1	-6
O=c1nc(-c2ccccc2)n(-c2ccccc2)c2ncccc12	-3
O=C(c1ccco1)c1cn(CC(=O)N2CCCCC2)c2ccccc12	30
CCC(C)NC(=O)c1ccccc1NC(=O)CN1C(=O)c2ccccc2S1(=O)=O (stereo unspecified)	-3
Oc1ccc2ccccc2c1/C=N/n1cnnc1	-9
COc1ccc(C2CCCN2C(=O)Nc2ccc(F)cc2)cc1OC (stereo unspecified)	-3
Clc1cccc(-c2nn3c(-c4ccncc4)nnc3s2)c1	-9
CCOC(=O)Cn1c(=O)c2c(nc3n2CCCCN3c2ccc(C)cc2)n(C)c1=O	2
C=CCNC(=O)c1sc(=S)n(-c2ccc(C(=O)OCC)cc2)c1N	76*
Cc1cccc(OCc2nnc(SCC(=O)N3CCCC3)n2C)c1	-16
ON=Cc1cccn1-c1ccccc1	-24
O=C(C1CCCN(S(=O)(=O)c2ccc(F)cc2)C1)N(Cc1cccs1)C1CC1 (stereo unspecified)	-8
O=S(=O)(c1cccs1)N1CCN(CC(O)COc2cc(Cl)ccc2Cl)CC1 (stereo unspecified)	-13
O=C(Nc1ccc(N2CCN(C(=O)c3ccco3)CC2)c(Cl)c1)c1c(F)c(F)c(F)c(F)c1F	15
c1ccc(Cc2nnc3sc(C4COc5ccccc5O4)nn23)cc1 (stereo unspecified)	70*
O=C(CSc1nc2ccccc2c(=O)n1Cc1ccco1)NCc1ccccc1	-2
Cc1ccc(C)c2[nH]c(=O)c(CN(CCN3CCCC3)C(=O)Nc3cccc(Cl)c3)cc12	-3
COc1cccc(-c2nnc(SCC(=O)Nc3ccc(S(N)(=O)=O)cc3)n2C)c1	-7
CC(=O)NC(CCS(C)(=O)=O)C(=O)Nc1ccc(Oc2ccccc2)cc1 (stereo unspecified)	-3
CC(=O)N1C2CCCCC2S[C@H]2CCCCC21 (stereo partly specified)	-5
COc1ccc(-n2nnnc2Sc2ccc(S(=O)(=O)N3CCOCC3)cn2)cc1	86*
CCCCc1nc2ccccc2c(=O)n1NC(=O)c1c(O)c2c(n(CC(C)C)c1=O)CCCC2	52*
COc1ccc(Nc2ncnc3c2cnn3-c2cccc(C)c2)cc1OC	-8
CCN(CC)c1ccc(C(=O)Nc2cccc(F)c2)cc1	6
O=C(COC(=O)C1CC(=O)N(c2ccc3c(c2)OCCO3)C1)Nc1ccc2c(c1)CCC2 (stereo unspecified)	-4
COc1ccc2c3c(cccc13)NN=C2C	57*
Cc1ccc2nc(SCC(=O)NCC3CCCO3)c(C#N)cc2c1 (stereo unspecified)	59*
CCOCCn1c(SCc2ccc(F)cc2)nc2c1c(=O)[nH]c(=O)n2C	-24
NC(=O)c1c(N)sc(=S)n1-c1ccccc1	0

Compound activity (PubChem BioAssay)
